# Source: the OligoGym collection
# Target: GEMIN6
# Test: pooled miR-30 sensor sort-seq; sequence = guide strand
# Settings: shRNA
# Note: reference of the scale not given here.
row,Sequence,sensor-assay potency score (higher = more potent)
1,TAAAATATAGTCTTTTTCTATC,-1.26
2,TTGTAAATGTAATCTTGCCATT,-1.2
3,ATTCCGGTCACAGACATGCTGC,-1.04
4,TTTGTAAATGTAATCTTGCCAT,-0.539
5,TTATACTCATTCTTCTCACTGG,0.394
6,TAATCTTGCCATTCTAAGGGGC,0.00534

# Target: GFPT2
# Test: as above
# Settings: shRNA
row,Sequence,sensor-assay potency score (higher = more potent)
1,TTGACTTCGTGATTATTCCCAT,-0.191
2,TTGTCTTTTAAAACTAACTCTA,-0.437
3,TTGACCAGCTGAATGTGTCTTT,0.14
4,TAGTATTGAAAACTGATTCTGG,0.341
5,TTTAAAACTAACTCTAGTGTTG,-0.242
6,ATCACTAGCAAGTTCAACCATC,-0.789
7,TTTGTAAAGTTCTTCATCGAGA,-0.0624
8,TTGGTTTCAAAATTCACCCGAC,0.408
9,TTCTCCAGAGTGCACGTCCTGT,-0.972
10,TTCGTGATTATTCCCATCGATC,-1.22
11,TTTGTAGTGAAATTCGGTCTTC,0.0421
12,TTTCTTGACCAGCTGAATGTGT,-0.609

# Target: GGH
# Test: as above
# Settings: shRNA
row,Sequence,sensor-assay potency score (higher = more potent)
1,TTAGCATAATCTGAGCGTCTGA,-0.339
2,TATTTCATAGTCTTTCTCTGTA,0.438
3,TTCTCTGTAAGATCCAGCCTTA,-0.166
4,TTGAAAAACTTCTTTAACTTTT,-0.924
5,TTGACCTCCAGTGAAGTTCAGC,-0.539
6,TGAACTGATAAATCAATGCTTT,-0.538
7,TAAGACATTGAAAAACTTCTTT,-0.164
8,TTTAACTTTTCATTCATTGTAA,0.207
9,TTTCTCTGTAAGATCCAGCCTT,-0.286
10,ATACTGGATACTTATATCCTTC,-0.969
11,AAATTCTGGAACATTCTGCTGT,0.666
12,TTAATAAGCACTCTCCACTAAT,-1.04

# Target: GH2
# Test: as above
# Settings: shRNA
row,Sequence,sensor-assay potency score (higher = more potent)
1,TATGCCAGCTGGTACAGGCGAC,-1.2
2,TCAAACTTGCTGTAGGACTGAT,0.205
3,AAGGTGTTGGAATAGACTCTGA,-0.802
4,TTGAGCAGTGCGTCATCGTTGT,0.36
5,TAGGTTAGATTTCTGCTGCGTT,0.0139
6,TAGACGTTGCTGTCCGAGGCGC,-0.468
7,TTAAACTCCTGATAGGTGTCAT,-0.0284
8,TAAACTCCTGATAGGTGTCATA,-1.52
9,TAGACTCTGAGAAGCAGAGGGA,0.323
10,TTCTTCAAACTCCTGATAGGTG,-0.633
